Source: PubChem BioAssay (National Center for Advancing Translational Sciences (NCATS))
Gal4-VP16 FLuc – Gal4-VP16 reporter inhibition counter-screen | Drosophila S2 Gal4-VP16 UAS-luciferase, luminescence, 20 h | AID 2546 | hit rate 3.5% among 310,000 | Potency, µM (series often up to 53.6 µM), most hits filed as inhibitors;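 note: Gal4-VP16 expression switched on by copper sulfate through the metallothionein promoter; nearly all actives have a fitted effect of over 50% in size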
RORgamma inh – blocks mouse ROR gamma transcriptional activity. P51450. AID 2551. hit rate 5.4% among 310,000. Potency, µM (doses to about 53.6 µM), actives largely listed as inhibitors. Drosophila S2 Gal4-RORgamma UAS-luciferase reporter, 20 h; note: nearly all actives have a fitted effect of over 60% in size
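Luciferase reporter read in Schneider cells carrying Gal4-RORγ (mouse) and UAS-Photinus luciferase; cells given compound 1 h before 700 uM copper sulfate induction, then incubated 20 h at ambient temperature.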
CtBP-E1A inh – CtBP/E1A binding inhibition; AlphaScreen GST-E1A/His-CtBP binding, 1536-well; hits give low values; AID 651724; activity change, % (test concentration not listed); hit rate 0.49% among 340,000; in the data active = activity change below about -65%; inconclusive = mostly about -30% to -63%
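Protein mix (5X: 125 nM each GST-E1A, His-CtBP) was incubated with pinned compound 2 h at 37 deg C in dark, in 50 mM Tris pH 8.0 buffer with 300 mM NaCl. Glutathione donor and nickel acceptor beads followed; AlphaScreen signal read after 1 h.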
Six1-Eya2 inh – Six1/Eya2 interaction inhibition | hit rate 0.56% among 360,000 | Q15475+O00167 | activity change, % (test concentration not listed) | AID 651725 | AlphaScreen GST-Six1/His-Eya2 binding, biochemical; hits give low values; in the data active = activity change below about -65%; inconclusive = mostly about -30% to -63%
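AlphaScreen luminescence read after one hour at 37 °C in darkness. Pin-transferred compounds met GST-Six1 and His-Eya2 protein (5X stock 250 nM/500 nM) plus glutathione donor and Ni-chelate acceptor beads (5X, 50 ug/mL).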
PKM2 activator – PKM2 (human) enzyme activation. purified PKM2, Kinase-Glo ATP luminescence, activation; response scale: 0% is enzyme alone, no compound. P14618. hit rate 0.34% among 260,000. Potency, µM (series often up to 57.5 µM), hits mostly activators; note: nearly all actives have a fitted effect of over 55% in size
Target sequence (P14618 whole entry, looked up): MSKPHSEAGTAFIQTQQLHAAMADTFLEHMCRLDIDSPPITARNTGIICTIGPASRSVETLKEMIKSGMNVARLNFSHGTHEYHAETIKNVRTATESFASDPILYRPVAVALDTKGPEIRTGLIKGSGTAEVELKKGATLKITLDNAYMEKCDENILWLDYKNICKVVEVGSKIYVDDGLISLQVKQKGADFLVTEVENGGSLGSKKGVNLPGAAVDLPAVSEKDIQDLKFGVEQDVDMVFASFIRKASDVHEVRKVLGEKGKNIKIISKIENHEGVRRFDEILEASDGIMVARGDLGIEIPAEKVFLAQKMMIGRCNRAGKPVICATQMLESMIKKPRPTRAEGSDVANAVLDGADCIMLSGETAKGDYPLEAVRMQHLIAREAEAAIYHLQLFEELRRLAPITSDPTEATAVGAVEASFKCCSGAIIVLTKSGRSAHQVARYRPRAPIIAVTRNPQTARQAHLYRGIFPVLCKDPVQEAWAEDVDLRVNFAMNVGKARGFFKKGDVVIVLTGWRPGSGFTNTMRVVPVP
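ATP formation by purified human PK-M2, quantified via coupled luciferase luminescence after 1 h at room temperature with 0.1 mM ADP and 0.5 mM PEP final.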
Each line names hits and unclear results; the compound was inactive in the other large screens. Sampled rows, rich in hits. Any-hit rate of the full collection: about 5.6%. Unless noted, calls come from the whole dose curve; as a rule, active = well fitted curve in the direction sought with a large enough effect; inconclusive = small, poorly fitted or top-dose-only effect, or another doubt; inactive = no such curve, though single readings can be large; an effect the other way counts as inactive or inconclusive.

COc1ccc(NC(=S)Nc2nc(CC(=O)Nc3ccccc3OC)cs2)cc1	Gal4-VP16 FLuc 4.5µM, RORgamma inh 1.8µM
CCN(CC)C(=S)NC(=O)c1cccnc1	Gal4-VP16 FLuc 5.6µM, RORgamma inh 2.5µM
Cc1ccccc1-c1cc(-c2ccccc2O)on1	RORgamma inh 12.6µM
Cn1nnc(NC(=S)NC(=O)Cc2ccccc2)n1	Gal4-VP16 FLuc 11µM, RORgamma inh 1.4µM
CC(C)C(C)NC(=O)COC(=O)c1cc(S(=O)(=O)N(C)C)ccc1N1CCCC1 (stereo not drawn)	none (no result: CtBP-E1A inh, Six1-Eya2 inh)
CC(C)/C(=N\NS(=O)(=O)c1ccc(Br)cc1)c1cccs1	none
CCC(C(=O)NNC(=O)c1cnccn1)c1ccccc1 (stereo not drawn)	Gal4-VP16 FLuc 15.8µM, RORgamma inh 11.2µM
Cc1nc2ccccc2n1Cc1ccccc1Br	Gal4-VP16 FLuc 13µM, RORgamma inh inconclusive
C[C@@H](CO)NC(=O)c1ccc2c3n(nc2c1)-c1ccccc1CO3	Gal4-VP16 FLuc inconclusive, RORgamma inh 6.31µM
Cc1ccc(CSc2nnc(SCC(=O)N/N=C/c3ccc(C(=O)O)cc3)s2)cc1	Gal4-VP16 FLuc inconclusive, RORgamma inh 5.6µM
C=CCNc1nc(-c2c(C)nc3ncccn23)cs1	none
O=C(O)c1cccc(N/N=C/c2cn(-c3ccccc3)nc2-c2cccs2)c1	RORgamma inh inconclusive
CC(=O)c1ccc(NC(=S)NC(C)CCc2ccccc2)cc1 (stereo not drawn)	Gal4-VP16 FLuc 20µM, RORgamma inh 7.94µM
COc1ccccc1CN(C)C(=O)COC(=O)c1ccc(Cl)nc1	none (no result: Gal4-VP16 FLuc, RORgamma inh, PKM2 activator)
Cn1cc(C(=O)c2ccccc2)cc1-c1nc2ccccc2n1C	none
Cc1cc(C)nc(SCC(=O)NN)n1	RORgamma inh 8.9µM
Cc1ccc(S(=O)(=O)NCc2ccncc2)cc1	Gal4-VP16 FLuc 7.9µM
CCC(C(=O)OCC(=O)Nc1ccc(OC)cc1OC)c1ccccc1 (stereo not drawn)	none
COC(=O)N/N=C/c1cc(C)n(-c2ccccc2)c1C	none (no result: CtBP-E1A inh)
S=c1[nH]nc(COc2ccc3ccccc3c2)o1	Gal4-VP16 FLuc 4µM, RORgamma inh inconclusive
Cn1cccc1-c1cc(C(=O)N/N=C/C=C/c2ccccc2)[nH]n1	Gal4-VP16 FLuc inconclusive, RORgamma inh 5µM
O=C(NNc1ncc(C(F)(F)F)cc1Cl)c1ccc(Cl)c(Cl)c1	Gal4-VP16 FLuc inconclusive, RORgamma inh 11.2µM
Cc1ccc(S(=O)(=O)N2CCc3ccccc3C2)cc1	none (no result: CtBP-E1A inh)
O=C(OCC(=O)N1CCN(C(=O)c2ccco2)CC1)c1cc(-c2ccco2)nc2ccccc12	PKM2 activator 16µM
CC1CCc2c(sc(NC(=O)CCc3nc4ccccc4c(=O)[nH]3)c2C#N)C1 (stereo not drawn)	none (no result: Gal4-VP16 FLuc, RORgamma inh, CtBP-E1A inh, PKM2 activator)
O=C(COC(=O)CN1C(=O)c2ccccc2C1=O)Nc1cccc(F)c1	none (no result: Gal4-VP16 FLuc, RORgamma inh, PKM2 activator)
O=C(C(=O)N1CCN(c2ccccc2F)CC1)c1cn(CC(=O)N2CCCC2)c2ccccc12	none (no result: Gal4-VP16 FLuc, RORgamma inh, PKM2 activator)
C#CCn1cc(/C=N/NC(=O)c2cc3ccccc3o2)c2ccccc21	Gal4-VP16 FLuc inconclusive, RORgamma inh 18µM
Nc1nc2ccc([N+](=O)[O-])c(N)c2s1	CtBP-E1A inh -72, Six1-Eya2 inh inconclusive
Cc1ccc2nc(-c3ccc(NC(=O)CCN4C(=O)c5ccccc5C4=O)cc3)sc2c1	Gal4-VP16 FLuc 7.1µM, RORgamma inh 5µM
COCc1ccc(CN2CCc3c([nH]c4ccccc34)C2CC(C)C)o1 (stereo not drawn)	none
CCC(C(=O)OC(C)C(=O)Nc1ccc(Cl)cn1)c1ccccc1 (stereo not drawn)	none
Cc1ccc(-n2nnnc2SCn2nnc3ccccc3c2=O)c(C)c1	Gal4-VP16 FLuc 7.08µM, RORgamma inh inconclusive, PKM2 activator 15.8µM
O=C(O)CCCn1cc(NC(=O)COc2cc(F)ccc2[N+](=O)[O-])cn1	Gal4-VP16 FLuc 0.5µM
